Data taken from PubChem BioAssay AID1305 (SRMLSC, 2008).
Fewer than 10 of roughly 1,200 compounds were called active. Not all results are given here. Unmarked numbers belong to inactive results. No rule for the calls is given here.

Experiment: sensitized control strain growth on 5-FOA – S. cerevisiae, OD615, counter-screen for RAM network inhibitor project, dose response (AID 1305);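 also: plate controls were vehicle for no effect and reference inhibitor for full effect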
Settings: S. cerevisiae efflux-deficient reporter strain, 5-FOA growth OD615, 2 days, hits give high values; at 100 µM unless noted

**Q.** With `CCC(C)(C)c1ccc(Oc2ccc(NC(=O)COC(=O)C3=COCCO3)cc2)cc1` as the compound, how does the max inhibition read?
**A.** 1.41%

**Q.** With `Cc1ccccc1CSCCNC(=O)c1ccc(N(C)S(=O)(=O)c2ccccc2)cc1` as the compound, how does the max inhibition read?
**A.** 3.2%

**Q.** With `Fc1ccc(-n2c(Cc3ccccc3)nnc2SCc2nc(-c3ccc(Cl)cc3)no2)cc1` as the compound, how does the max inhibition read?
**A.** 1.1% [setting not given]

**Q.** With `COCCN(C(=O)C(C)C)c1nnc(-c2ccc(C(C)(C)C)cc2)s1` as the compound, how does the max inhibition read?
**A.** 1.87% [at 50 µM]

**Q.** With `COc1ccc(/C=C(\NC(=O)c2ccc(OCC(C)C)cc2)C(=O)OCc2ccco2)cc1` as the compound, how does the max inhibition read?
**A.** 3.48%

**Q.** With `O=C(COC(=O)/C(=C/c1cccs1)c1cccs1)NCc1ccccc1Cl` as the compound, how does the max inhibition read?
**A.** 1.81% [at 25 µM]

**Q.** With `Cc1c(N=Nc2ccc(N(C)C)cc2)c(=O)n(-c2ccccc2)n1C` as the compound, how does the max inhibition read?
**A.** 20%

**Q.** With `CN(C)S(=O)(=O)c1cccc(NC(=O)COC(=O)C2(c3ccccc3F)CCCC2)c1` as the compound, how does the max inhibition read?
**A.** 1.8% [at 50 µM]

**Q.** With `CCOC(=O)c1sc2nc(CSCC(=O)OCc3ccc(C(=O)OC)o3)[nH]c(=O)c2c1C` as the compound, how does the max inhibition read?
**A.** 2.47% [at 50 µM]

**Q.** For `CCN=C1S/C(=C\c2cc(Br)ccc2OCC(=O)OCC)C(=O)N1CC`, which max inhibition is on record?
**A.** 3.82% [at 50 µM]

**Q.** With `Cc1cccc(-n2c(SCC(=O)Nc3cccc(S(=O)(=O)NC4=NCCCCC4)c3)nc3ccccc3c2=O)c1C` as the compound, how does the max inhibition read?
**A.** 2.12% [setting not given]

**Q.** Which max inhibition does the source give for `c1ccc(-c2csc(N3CCc4ccccc4C3)n2)cc1` here?
**A.** 4.47%

**Q.** Which max inhibition does the source give for `O=C(COC(=O)/C=C/c1nc2ccccc2s1)Nc1ccccc1Oc1ccccc1` here?
**A.** 1.95% [at 1.563 µM]

**Q.** With `O=C(OCc1ccc(Br)cc1)c1cccc(-c2nnc(-c3ccccc3)o2)c1` as the compound, how does the max inhibition read?
**A.** 3.97% [at 50 µM]

**Q.** With `CC(=O)c1c(Nc2ccccc2)sc(C(=O)c2ccccc2)c1C` as the compound, how does the max inhibition read?
**A.** 4.16% [at 50 µM]

**Q.** With `CCCSc1nc(NCc2ccco2)c2c3c(sc2n1)COC(C)(CC)C3` (stereo not drawn) as the compound, how does the max inhibition read?
**A.** 4.05% [at 50 µM]

**Q.** With `Cc1ccc(NC2=C(Cl)C(=O)OC2OC(=O)c2ccccc2C)cc1` (stereo not drawn) as the compound, how does the max inhibition read?
**A.** 1.91% [at 50 µM]

**Q.** For `Cc1cc(C)cc(NC(=O)CSCc2cnn(-c3ccccc3)c2-n2cccc2)c1`, which max inhibition is on record?
**A.** 6.62%

**Q.** Which max inhibition does the source give for `COC(=O)CCCCCN1C(=O)NC(c2ccc(-c3ccccc3)cc2)C(C(=O)OCc2ccccc2)=C1C` (stereo not drawn) here?
**A.** 4.42% [at 25 µM]

**Q.** For `O=C(NCc1ccccc1)C1=C[C@@H](c2ccc(C(F)(F)F)cc2)C[C@@H](OCc2ccc(CO)cc2)O1`, which max inhibition is on record?
**A.** 3.48%

**Q.** Which max inhibition does the source give for `Cc1ccc(N=Nc2c(C)[nH]n(-c3ccccc3)c2=O)cc1` here?
**A.** 1.87% [at 50 µM]

**Q.** For `COC(=O)c1sccc1NC(=O)c1csc2c1CCCC2`, which max inhibition is on record?
**A.** 4.49% [at 25 µM]

**Q.** For `CC(O)C(NS(=O)(=O)c1ccc(Cl)cc1)C(=O)OCc1cc([N+](=O)[O-])cc2c1OCOC2` (stereo not drawn), which max inhibition is on record?
**A.** 1.67%

**Q.** For `COc1ccc(Cl)cc1NC(=O)NC(C)C(C)(C)C` (stereo not drawn), which max inhibition is on record?
**A.** 1.97% [setting not given]

**Q.** Which max inhibition does the source give for `CCOC(=O)CC(=O)CSc1nc(-c2ccccc2)cc(-c2ccc(Cl)cc2)c1C#N` here?
**A.** 1.73% [setting not given]

**Q.** Which max inhibition does the source give for `C=CCOC(=O)C1=C(C)NC(SCC(=O)OCC)=C(C#N)C1c1ccc(C)cc1` (stereo not drawn) here?
**A.** 4.12%

**Q.** For `CCCCn1ccnc1C(=O)c1cccc(S(=O)(=O)N2c3ccccc3CC2C)c1` (stereo not drawn), which max inhibition is on record?
**A.** 3.37%

**Q.** For `CN(c1ccccc1)c1ccc(/C=c2\s/c(=C(/C#N)C(=O)C(C)(C)C)n(Cc3ccco3)c2=O)cc1`, which max inhibition is on record?
**A.** 4.2% [at 25 µM]

**Q.** Which max inhibition does the source give for `N/C(Cc1ccc([N+](=O)[O-])cc1)=N\OC(=O)COc1ccc2ccccc2c1` here?
**A.** 1.6%

**Q.** With `COc1ccc(/C(C)=N/Nc2cc(C(F)(F)F)ccc2Cl)c(OC)c1` as the compound, how does the max inhibition read?
**A.** 2.82%

**Q.** Which max inhibition does the source give for `Cc1cc2ccccc2n1CCNC(=O)COc1ccc2ccccc2c1` here?
**A.** 4.22%

**Q.** For `N#C/C(=C\C1=C(N2CCOCC2)C(=C\c2ccccc2)/CC1)C(=O)Nc1ccccc1F`, which max inhibition is on record?
**A.** 1.39% [setting not given]

**Q.** For `COc1ccc(O[C@H]2C=C[C@@H](c3ccccc3)O[C@@H]2CO/N=C/C[C@@H]2C=C[C@H](OC(C)=O)[C@@H](COC(C)=O)O2)cc1`, which max inhibition is on record?
**A.** 1.15% [setting not given]

**Q.** Which max inhibition does the source give for `O=C(COC(=O)CCCNC(=O)c1ccc(Cl)cc1)Nc1cc(Cl)ccc1Cl` here?
**A.** 3.65%

**Q.** For `COc1c(Br)cc2c(C)c(C(=O)N3CCOCC3)oc2c1Br`, which max inhibition is on record?
**A.** 1.57% [setting not given]

**Q.** With `CCC1C/C(=C/c2cccs2)C(=O)/C(=C/c2cccs2)C1` (stereo not drawn) as the compound, how does the max inhibition read?
**A.** 6.29%

**Q.** For `CCc1nc(Nc2ccc3nccnc3c2)c2oc3ccccc3c2n1`, which max inhibition is on record?
**A.** 13.2%

**Q.** For `Oc1c(Cl)cc(Cl)c(Cl)c1Cc1c(O)c(Cl)cc(Cl)c1Cl`, which max inhibition is on record?
**A.** 0.89% [setting not given]

**Q.** For `O=C(CCC(=O)OCc1cccc(C(=O)Oc2ccccc2)c1)Nc1cccc2ccccc12`, which max inhibition is on record?
**A.** 2.95% [at 12.5 µM]

**Q.** Which max inhibition does the source give for `O=C1/C(=C/c2ccc3c(c2)OCO3)CCC/C1=C\c1ccc2c(c1)OCO2` here?
**A.** 4.85% [at 50 µM]

**Q.** For `CCOC(=O)CSC1=C(C#N)C(c2ccco2)C(C(=O)OCc2ccccc2)=C(C)N1` (stereo not drawn), which max inhibition is on record?
**A.** 1.67%

**Q.** With `Cc1ccc(S(=O)(=O)c2c(N)n(C)c3nc4ccccc4nc23)cc1` as the compound, how does the max inhibition read?
**A.** 4.57%

**Q.** Which max inhibition does the source give for `CCC(C(=O)OCC(=O)Nc1c(Cl)cc(Cl)cc1Cl)c1ccccc1` (stereo not drawn) here?
**A.** 2.14% [setting not given]

**Q.** With `C=CCO/N=C(\C)c1c(O)c(C)c(-c2ccccc2)n(-c2ccccc2)c1=O` as the compound, how does the max inhibition read?
**A.** 3.26%

**Q.** For `COc1ccc2c(c1)CCc1c(C(=O)N3CCc4ccccc4C3)noc1-2`, which max inhibition is on record?
**A.** 1.6% [setting not given]

**Q.** With `CCOc1ccc(CN(Cc2ccco2)C(c2cccs2)c2nnnn2C(C)(C)C)cc1` (stereo not drawn) as the compound, how does the max inhibition read?
**A.** 4.45%

**Q.** Which max inhibition does the source give for `Cc1ccc(C(=O)/C=C/c2c(C)nn(-c3ccccc3)c2Cl)cc1` here?
**A.** 7.53%

**Q.** Which max inhibition does the source give for `CCCCC(C(=O)OCC(=O)c1ccc(OC)cc1)N1C(=O)c2ccccc2C1=O` (stereo not drawn) here?
**A.** 4.61%
